Nrf2 inh = inhibitors of Nrf2 signaling | A549 ARE-Fluc reporter, luciferase luminescence, 18-24 h | Potency, µM (titrated, usually from 46 µM), inactives show at the highest dose activity change, negative = inhibition, usual class: inhibitors | 360,000 tested, 2.1% active; also: potency is read from the fitted curve at half-maximal effect; % is scaled to controls: 0 for no effect and ±100 for the full control effect; nearly all actives have a fitted effect of over 60% in size
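Two sequential reads on A549 ARE_Fluc cells exposed to compound for 18-24 h: a CellTiter-Fluor fluorescence read for viability, then a luciferase luminescence read for Nrf2/ARE activity.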
Nrf2 ARE act = activates Nrf2 signaling. AREc32 ARE-luciferase reporter (MCF7-derived line), luminescence, 24 h. Potency, µM (highest dose often 46.1 µM), for the others: at the top dose activation, most hits filed as activators. 410,000 tested, 0.31% active. AID 624171; also: potency is read from the fitted curve at half-maximal effect; % of control where 0% means no effect; nearly all actives have a fitted effect of over 65% in size
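Cells of the AREc32 ARE-luciferase line are plated in OPTI-MEM containing 5% FBS and left overnight at 37 deg C. Compounds are pinned in, incubation continues 24 hr, and firefly luciferase signal is then measured.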
ALOX12 inh = ALOX12 (human) lipoxygenase inhibition; AID 1671190; Potency, µM (highest dose often 108 µM), for inactives: at the highest dose activity change, negative = inhibition, usual class: inhibitors; purified 12hLO, xylenol orange hydroperoxide absorbance; 580,000 tested, 1.1% active; P18054; also: potency is read from the fitted curve at half-maximal effect; % is scaled to controls: 0 for no effect and ±100 for the full control effect
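Hydroperoxide product was detected by ferrous iron/xylenol orange as the 573 to 405 nm absorbance ratio. Arachidonic acid at 40 uM (final) was turned over for 30 min at room temperature by 150 nM human 12hLO, pH 7.0 Hepes buffer, after 15 min compound preincubation.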
mIDH1 inhibitor = inhibitors of human mutant IDH1 R132H; IDH1-R132H enzyme, NADPH consumption, diaphorase/resazurin fluorescence; 390,000 tested, 0.093% active; O75874; Potency, µM (top dose mostly 76.6 µM), inactives show at the highest dose activity change, negative = inhibition, actives largely listed as inhibitors; also: potency is read from the fitted curve at half-maximal effect; % is scaled to controls: 0 for no effect and ±100 for the full control effect; nearly all actives have a fitted effect of over 65% in size
Target sequence (O75874 whole entry R132H, stated change not applied): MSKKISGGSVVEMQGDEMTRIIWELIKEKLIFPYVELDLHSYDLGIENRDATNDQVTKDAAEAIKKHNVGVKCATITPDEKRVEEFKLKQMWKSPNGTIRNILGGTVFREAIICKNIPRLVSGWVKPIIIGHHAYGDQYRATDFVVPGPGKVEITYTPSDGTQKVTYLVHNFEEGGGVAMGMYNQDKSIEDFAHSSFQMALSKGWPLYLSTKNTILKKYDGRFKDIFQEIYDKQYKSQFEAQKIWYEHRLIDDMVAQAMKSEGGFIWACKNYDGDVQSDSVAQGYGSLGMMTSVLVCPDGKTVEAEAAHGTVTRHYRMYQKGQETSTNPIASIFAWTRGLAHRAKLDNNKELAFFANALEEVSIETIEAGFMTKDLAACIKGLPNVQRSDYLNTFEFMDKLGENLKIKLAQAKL
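IDH1-R132H (0.5 ug/mL dispensed) in pH 7.5 Tris buffer was preincubated 30 min with compound, then given a substrate mix of 0.016 mM NADPH and 2 mM alpha-KG for 80 min at room temperature; remaining NADPH was read by diaphorase/resazurin fluorescence.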
A549 viability = A549 cytotoxicity, counter-screen for Nrf2 inhibitors; A549 ARE-Fluc cells, CellTiter-Fluor viability, 18-24 h; Potency, µM (top dose mostly 46 µM), without a hit: at the top dose activity change, negative = cytotoxicity, hits mostly inhibitors; 390,000 tested, 0.16% active; AID 504648; also: potency is read from the fitted curve at half-maximal effect; % is scaled to controls: 0 for no effect and ±100 for the full control effect
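A549 ARE-Fluc cells in 5% FBS OPTI-MEM, 5000 cells/well, rested 2 h then exposed to compounds in concentration-response for 18-24 h at 37 °C. Viability by CellTiter-Fluor fluorescence (Ex 405/Em 525) after 30 min; luciferase luminescence (BugLite, 15 min, RT) read afterwards.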
LDHA inh = inhibitors of human lactate dehydrogenase A | AID 1347041 | purified LDHA, NADH/diaphorase-resazurin fluorescence; active compounds read low | P00338 | 480,000 tested, 0.15% active | activity change, % (values are at about 110 or 230 µM); in the data active = activity change below about -30%; inconclusive = mostly about -25% to -30%;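 also: plate controls were DMSO wells for no effect and wells without enzyme for full effect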
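Human LDH5 (2 nM) was incubated with 0.06 mM NADH and 0.2 mM pyruvate for 5 min at room temperature in Tris pH 7.4. Remaining NADH was coupled through diaphorase/resazurin, and resorufin fluorescence was read at 0 and 20 min.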
* marks the source's active call; other numbers are inactive results; [ ] = remark or other dose. Most compounds without a hit are left out; they make up all but 2.7% or so of the library. Unless noted, calls follow the shape of the dose curve; as a rule, active = well fitted curve in the direction sought with a large enough effect; inconclusive = small, poorly fitted or top-dose-only effect, or another doubt; inactive = no such curve, though single readings can be large; an effect the other way counts as inactive or inconclusive.

Screening Cc1ccc(S(=O)(=O)c2ccc(C)cc2)cc1 returned Nrf2 inh -0.6%, Nrf2 ARE act -0.9%, ALOX12 inh 3.3%, mIDH1 inhibitor 9.0%, A549 viability -0.9% and LDHA inh 2.3.
Screening O=C(Nc1ccc(F)cc1)Nc1ccc2snnc2c1 returned Nrf2 inh 23.1µM*, Nrf2 ARE act 0.3%, ALOX12 inh inconclusive, mIDH1 inhibitor 14.4%, A549 viability -23.5% and LDHA inh 1.4.
`COc1ccc(Nc2ccc3cc(S(=O)(=O)N4CCCC4)ccc3n2)cc1Cl` gave Nrf2 inh 25.9µM*, Nrf2 ARE act 4.0%, ALOX12 inh -14.3%, mIDH1 inhibitor -4.2%, A549 viability -25.1% and LDHA inh -3.1.
Screening CC(c1ccccc1)N(C)C(=O)COC(=O)c1c[nH]c2ccccc12 (stereo not drawn) returned ALOX12 inh inconclusive and LDHA inh -4.0.
For N#Cc1c(-c2ccncc2)c2c([nH]c1=S)CCCC2 the results were Nrf2 ARE act -0.1%, ALOX12 inh 20µM*, mIDH1 inhibitor 8.7%, A549 viability -0.5% and LDHA inh -1.4.
Screening Cc1ccc(NC(=O)c2cc(S(=O)(=O)NCCC3=CCCCC3)ccc2F)cc1F returned Nrf2 inh 10.3µM*, Nrf2 ARE act 0.5%, ALOX12 inh inconclusive, mIDH1 inhibitor 0.0%, A549 viability inconclusive and LDHA inh -7.9.
`Cc1ccccc1OCCOC(=O)c1n[nH]c(=O)c2ccccc12` gave ALOX12 inh inconclusive and LDHA inh 7.3.
Screening Cn1c(=O)c2c(nc(N3CCc4ccccc4C3)n2Cc2c(F)cccc2Cl)n(C)c1=O returned ALOX12 inh 8.5% and LDHA inh -1.4.
`CC(=O)c1c(N2CCN(c3cccc(Cl)c3)CC2)nc(=S)n(-c2ccccc2)c1C` gave Nrf2 inh inconclusive, Nrf2 ARE act -0.5%, ALOX12 inh 35.5µM*, mIDH1 inhibitor 0.4%, A549 viability 5.6% and LDHA inh -5.3.
For CNc1ccc(Br)cc(C(=O)/C=C/c2cccc(OC)c2OC)c1=O the results were Nrf2 inh 2.1%, Nrf2 ARE act -0.2%, ALOX12 inh inconclusive, mIDH1 inhibitor 4.6%, A549 viability -6.6% and LDHA inh 0.0.
Screening NCC1CCN(CCO)C1 (stereo not drawn) returned ALOX12 inh inconclusive and LDHA inh -2.9.
For Cc1[nH]c2ccccc2c1/C=C(\C#N)C(=O)NCC1CCCO1 (stereo not drawn) the results were Nrf2 inh -12.7%, Nrf2 ARE act 4.0%, ALOX12 inh -24.6%, mIDH1 inhibitor 16.6%, A549 viability inconclusive and LDHA inh -3.0.
COc1ccc(NC(=O)c2ccc(Cl)c(S(=O)(=O)N3CCc4ccccc4C3)c2)cn1 was read as Nrf2 inh inconclusive, Nrf2 ARE act -0.7%, ALOX12 inh -0.9%, mIDH1 inhibitor 7.0%, A549 viability -11.3% and LDHA inh 13.0.
Screening Oc1c(CN2CCOCC2)ccc2ccccc12 returned Nrf2 inh 15.2%, Nrf2 ARE act 14.0%, ALOX12 inh 44.7µM*, mIDH1 inhibitor 9.1%, A549 viability -1.5% and LDHA inh 35.5.
Screening COc1ccc(C2=NOC(C(=O)Nc3ccc(C(C)=O)cc3)C2)cc1OC (stereo not drawn) returned Nrf2 inh 1.4%, Nrf2 ARE act 2.1%, ALOX12 inh 6.1%, mIDH1 inhibitor -1.2%, A549 viability -7.2% and LDHA inh -2.0.
Cn1cc(C2c3ccccc3C(=O)N2CC(=O)NCc2ccccc2)c2ccccc21 (stereo not drawn) was read as ALOX12 inh 1.7% and LDHA inh 1.1.
O=C(N/N=C/c1sc(N2CCOCC2)nc1-c1ccccc1)c1ccccc1O was read as Nrf2 inh 16.4µM*, Nrf2 ARE act -0.2%, ALOX12 inh -26.6%, mIDH1 inhibitor -6.4%, A549 viability 23.1µM* and LDHA inh 3.8.
For COc1ccc(CN2CCN(C(=O)c3cccc4ccccc34)CC2)cc1Br the results were Nrf2 inh 13.5%, Nrf2 ARE act -0.2%, ALOX12 inh 0.562µM*, mIDH1 inhibitor 0.5%, A549 viability -5.5% and LDHA inh -7.3.
For Cc1cc(Nc2nc3ccccc3nc2NS(=O)(=O)c2ccccc2)ccc1Cl the results were ALOX12 inh -23.1% and LDHA inh -6.6.
`N#Cc1c(N)nc(SCc2ccncc2)c(C#N)c1-c1cccs1` gave Nrf2 inh 23.1µM*, Nrf2 ARE act 5.8%, ALOX12 inh 17.6%, mIDH1 inhibitor -0.6%, A549 viability -17.2% and LDHA inh 1.8.
For COc1ccc(C(=O)N2CCN(c3cc(-c4cccs4)[nH]n3)CC2)c(OC)c1 the results were ALOX12 inh 6.0%.
Screening CCN(C(=O)C(C)S(=O)(=O)Cc1c(Cl)cccc1Cl)c1ccccc1 (stereo not drawn) returned ALOX12 inh -20.6% and LDHA inh 0.0.
`CS(=O)(=O)Nc1cccc(-c2cncnc2NCc2ccccc2)c1` gave ALOX12 inh 39.8µM*.
Screening Cc1nc2c(c(-c3ccc(O)cc3)n1)CN(Cc1cccc3ccccc13)CCC2 returned ALOX12 inh 15.7%.
CCOC(=O)c1c(C)[nH]c(C(=O)C(C)Cl)c1C (stereo not drawn) was read as Nrf2 inh -11.2%, Nrf2 ARE act 17.8µM*, ALOX12 inh inconclusive, mIDH1 inhibitor 6.4%, A549 viability -2.0% and LDHA inh -0.7.
Cc1noc2nc(C3CC3)cc(C(=O)NCc3ccc4c(c3)OCCO4)c12 was read as ALOX12 inh 8.7% and LDHA inh -2.7.
O=C(COc1ccccc1)Nc1cccc2ncccc12 was read as ALOX12 inh 6.9% and LDHA inh 5.2.
`N#C/C(=C\c1ccc([N+](=O)[O-])o1)C(=O)Nc1ccc(F)cc1` gave Nrf2 inh -1.6%, Nrf2 ARE act 10.2%, ALOX12 inh 44.7µM*, mIDH1 inhibitor 11.7%, A549 viability -19.7% and LDHA inh 23.6.
For CNc1ccc(Br)cc(C(=O)/C=C/c2cccc(Cl)c2Cl)c1=O the results were Nrf2 inh 0.0%, Nrf2 ARE act 7.94µM*, ALOX12 inh 6.31µM*, mIDH1 inhibitor 7.4%, A549 viability -1.2% and LDHA inh 7.8.

Compound activity as filed in PubChem.
